# Assay outcomes from PubChem.
# Shiga toxin inh: Shiga toxin inhibition; AID 2315; Vero cells, Shiga toxin protein synthesis inhibition reporter; inhibition, % at 38.7 µM; 9.2% of 290,000 active; in the data active = inhibition mostly above about 28%, no sharp cut-off; inactive = mostly below about 43%; note: 0% is about no effect
# FBPA Giardia inh: blocks Giardia fructose-bisphosphate aldolase activity; A8B2U2; purified Giardia FBPA; Potency, µM (series often up to 59.6 µM), without a hit: at the highest dose activity, negative = inhibition, hits mostly inhibitors; 0.71% of 290,000 active; AID 2451; note: potency is the fitted concentration of half-maximal effect; % is set by controls: 0 for no effect and ±100 for the full control effect; nearly all actives have a fitted effect of over 55% in size
#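 40 nM FBPA preincubated 10 min at RT with compound (up to 57.5 uM final), then substrate plus GAPDH/TPI/NAD/arsenate coupling and diaphorase/resazurin added. Fluorescence read after 20 min at RT, 525/598 nm.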
# LmPK inh: inhibitors of Leishmania mexicana pyruvate kinase; Q27686; purified LmPK, Kinase-Glo ATP luminescence, 1 h; Potency, µM (series often up to 57.5 µM), for inactives: at the top dose activity change, negative = inhibition, hits mostly inhibitors; 0.37% of 290,000 active; note: potency is the fitted concentration of half-maximal effect; % is set by controls: 0 for no effect and ±100 for the full control effect
# Target sequence (Q27686 whole entry, looked up): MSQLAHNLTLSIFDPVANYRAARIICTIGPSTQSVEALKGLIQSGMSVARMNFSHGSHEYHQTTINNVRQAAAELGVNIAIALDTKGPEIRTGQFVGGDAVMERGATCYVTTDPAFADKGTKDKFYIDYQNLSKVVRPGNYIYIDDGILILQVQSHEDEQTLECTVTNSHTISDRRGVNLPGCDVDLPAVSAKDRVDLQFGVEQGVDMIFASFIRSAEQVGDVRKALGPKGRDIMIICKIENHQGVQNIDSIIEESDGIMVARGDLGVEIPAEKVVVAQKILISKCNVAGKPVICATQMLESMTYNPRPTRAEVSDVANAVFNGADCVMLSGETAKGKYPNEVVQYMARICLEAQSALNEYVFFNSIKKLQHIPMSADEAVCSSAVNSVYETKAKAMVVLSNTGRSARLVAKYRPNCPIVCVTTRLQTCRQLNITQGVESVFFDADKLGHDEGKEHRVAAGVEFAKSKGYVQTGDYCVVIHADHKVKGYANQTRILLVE
#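 Purified LmPK (0.1 nM) converted ADP (0.1 mM) to ATP with PEP (0.5 mM) in imidazole buffer pH 7.2 with KCl and MgCl2, 1 h at room temperature. ATP was read by Kinase-Glo luminescence; data normalized to uninhibited and no-enzyme controls.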
# Cycloheximide cs: affects cycloheximide protein synthesis inhibition readout, counter-screen. max response, %. 12% of 300,000 active. AID 2314. cell reporter, cycloheximide protein synthesis inhibition counterscreen; in the data active = max response mostly above about 13%, no sharp cut-off; inactive = mostly below about 14%; note: read at 38.3 µM for the half of the compounds with a filed dose; 0% is about no effect
# TbPYK inhibitor: inhibitors of Trypanosoma brucei pyruvate kinase; Q57TT1; TbPYK enzyme, Kinase-Glo Plus ATP luminescence, 45 min; Potency, µM (doses to about 76.8 µM), for inactives: at the highest dose activity, negative = inhibition, hits mostly inhibitors; 0.12% of 410,000 active; note: potency is the fitted concentration of half-maximal effect; % is set by controls: 0 for no effect and ±100 for the full control effect; nearly all actives have a fitted effect of over 50% in size
#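 Luminescent Kinase-Glo Plus end-point after 45 min room-temperature reaction of T. brucei pyruvate kinase started with 130 uM ADP (final). Buffer TEA 50 mM pH 7.2 with KCl, MgCl2, BSA, Tween-20; titration-based qHTS with fitted concentration-effect curves.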
# RE007 growth inh: less growth of the S. pombe RE007 Vpr strain; AID 651644; 0.21% of 360,000 active; Potency, µM (series often up to 92.2 µM), for the others: at the top dose activity change, negative = less growth, usual class: inhibitors; S. pombe RE007 Vpr strain, BacTiter-Glo ATP luminescence, 24 h; active = well fitted falling curve with a large enough effect; inconclusive = small, poorly fitted or top-dose-only effect; inactive = no such curve, though single readings can be large or run the other way; note: potency is the fitted concentration of half-maximal effect; % is set by controls: 0 for no effect and ±100 for the full control effect; nearly all actives have a fitted effect of over 50% in size
#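 Fission yeast RE007 carrying one integrated HIV-1 vpr copy, seeded at OD 0.01 in PMG+AL medium with 23 nL pinned compound. Grown 24 h at 30 degrees; viability read by BacTiter-Glo luminescence after 5 min.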
# * marks the source's active call; other numbers are inactive results; ? = inconclusive; · = no result given; + = active, no number; [ ] = remark or other dose. This is one part of a sample in which hits are shown more often than they occur. Unless noted, calls come from the whole dose curve; as a rule, active = well fitted curve in the direction sought with a large enough effect; inconclusive = small, poorly fitted or top-dose-only effect, or another doubt; inactive = no such curve, though single readings can be large; an effect the other way counts as inactive or inconclusive.
SMILES,Shiga toxin inh,FBPA Giardia inh,LmPK inh,Cycloheximide cs,TbPYK inhibitor,RE007 growth inh
CCOc1ccc(N=CNc2ccc(OCC)cc2)cc1,20,3%,0%,1,0%,-4%
COc1ccc(C2C(C(=O)c3ccccc3)=C(C)Nc3nc4ccccc4n32)c(OC)c1 (configuration not stated),43*,9%,-1%,31*,0%,-5%
O=C1/C(=C/c2ccco2)SC(=S)N1CC1CCCO1 (configuration not stated),63*,?,6%,26*,-10%,9%
CC(=O)OC1OCCOC1NC(=S)Nc1cccc(C(F)(F)F)c1 (configuration not stated),66*,-10%,5%,19*,-10%,3%
CC(C)(C)C(=O)NC(=S)Nc1sc2c(c1C#N)CCCCC2,38,-17%,-2%,19*,10%,4%
O=C(CSc1nnc2ccc3ccccc3n12)Nc1ccccc1Cl,·,·,·,·,-1%,·
Cc1ccc(NS(=O)(=O)c2cc(NC(=O)C(C)Oc3ccccc3)ccc2C)c(C)c1 (configuration not stated),7,2%,2%,-1,-16%,1%
Cn1c(=O)cc(OCC(=O)NCc2cccs2)c2ccccc21,51*,-7%,3%,18,-1%,7%
CCOc1ccccc1C(=O)Nc1cccc(-c2nc3ccccc3s2)c1,·,·,·,·,-14%,·
CC1CCCCN1S(=O)(=O)c1ccc(C(=O)Nc2sccc2C(N)=O)cc1 (configuration not stated),60*,1%,-2%,56*,0%,6%
O=C1c2ccccc2C(=O)c2c1cccc2N(CCO)CCO,15,-25%,-12%,13,-7%,-14%
O=C(COc1ccc2c(c1)OCO2)Nc1ccc2c(c1)oc1ccccc12,-1,-1%,0%,4,4%,-1%
COc1ccc2nc(NC(=O)c3ccoc3C)sc2c1,38*,5%,5µM*,48*,?,?
COc1ccc(NC(=S)NCc2ccccn2)cc1OC,4,-13%,-3%,6,1%,0%
O=C(CCN1C(=O)c2ccccc2C1=O)Nc1ccc(-c2nc3ccccc3o2)cc1,83*,3%,5%,18*,-7%,-1%
Cc1cccc(NS(=O)(=O)c2ccc3c(c2)CCN3C(=O)C2CC2)c1C,·,·,·,·,-9%,·
CC1CCCCN1C(=O)CSc1nc2ccccc2[nH]1 (configuration not stated),81*,0%,1%,33*,-5%,3%
CCOC(=O)c1c(C)oc2c1c(C(c1ccccc1)N1CCOCC1)c(O)c1ccccc12 (configuration not stated),141*,?,4%,71*,2%,?
Cc1nc2scc(C)n2c(=O)c1S(=O)(=O)Nc1cccc(C(F)(F)F)c1,·,·,·,·,3%,·
COc1cccc(CNC(=O)CSc2nc3ccccc3nc2Cc2ccc(C)cc2)c1OC,·,·,·,·,-5%,·
O=C1CN(c2ccccc2)C(=S)N1c1ccccc1,-3,4%,0%,-1,3%,-4%
O=C(Cc1ccc(F)cc1)NCCc1ccccc1,-8,7%,6%,3,-11%,-14%
O=C(COc1ccc(F)cc1)N1CCC(c2ccccc2)C1 (configuration not stated),58*,5%,5%,43*,-4%,14%
O=C1CCC(=O)N1OCCCCOc1ccccc1,13,3%,-1%,12*,-1%,-11%
CCN1C(=O)/C(=C/c2ccc(C)s2)NC1=S,8,-15%,0%,18,-26%,?
SMILES,Shiga toxin inh,FBPA Giardia inh,LmPK inh,Cycloheximide cs,TbPYK inhibitor,RE007 growth inh
N/C(=N\c1nc2ccccc2o1)NC(=O)c1cccc(Br)c1,1,10%,0%,35,-14%,3%
COc1ccc(-c2ccc(=O)n(CC(=O)Nc3cc(OC)ccc3OC)n2)cc1,·,·,·,·,1%,·
N/C(Cc1ccc(Cl)cc1Cl)=N\OC(=O)c1cccs1,52*,-2%,4%,11,2%,18µM*
c1ccc(-n2ncc3c(NCc4cccs4)ncnc32)cc1,52*,-24%,1%,51*,-1%,-2%
O=C1NC(=O)/C(=C\c2ccc(Oc3ccc([N+](=O)[O-])cn3)cc2)S1,42*,-7%,-11%,34*,0%,-9%
CCOc1ccc(NC(=O)CCc2c(C)nc3nc(-c4cc(OC)cc(OC)c4)nn3c2C)cc1,·,·,·,·,-19%,·
Cc1cccnc1NC(=S)NC(=O)/C=C/c1ccco1,152*,-24%,3%,71*,4%,?
O=C(CN1C(=O)COc2ccc(S(=O)(=O)N3CCCC3)cc21)N1CCN(c2ccc(Cl)cc2)CC1,·,·,·,·,6%,·
COc1ccc(S(=O)(=O)NCc2ccco2)cc1NC(=O)c1ccccc1,65*,-3%,-6%,47*,-4%,10%
COc1cccc(/C=C/C(=O)Nc2cccc(C(C)=O)c2)c1OC,75*,-20%,7%,49*,0%,18%
COC(=O)C1(C(=O)OC)CC2=CC(CC2=O)Cc2ccccc2[C@@H]1C[N+](=O)[O-] (some centres not stated),·,-1%,·,·,·,·
Fc1ccc(NCc2ccccc2-c2nnc(-c3ccccc3Cl)o2)cc1Cl,·,·,·,·,-15%,·
CN(C(=O)COc1nc2ccccc2s1)c1ccccc1,23*,-2%,·,11,·,·
CC(C)(C)c1ccc(/C=N/Nc2cccc(C(=O)O)c2)cc1,+,-2%,-1%,104*,-2%,0%
Cc1sc(NC(=O)CSc2nnc(-c3ccccc3)o2)c(C#N)c1C,58*,7%,0%,33*,-2%,-4%
O=C(CCS(=O)(=O)c1cccc2nonc12)Nc1ccc(F)cc1F,·,·,·,·,-7%,·
COc1cccc(-c2ccc3c(N)c(C(=O)c4ccc(Cl)cc4)sc3n2)c1,·,·,·,·,0%,·
O=C(Nc1cccc2ccccc12)c1ccc(F)cc1,52*,6%,2%,44*,-3%,-15%
COc1ccc2cc(-c3[nH]ncc3CN3CCCN(c4ccccc4)CC3)ccc2c1,17,-1%,0%,16*,7%,-4%
Cn1c(Cl)c(/C=N/OC(=O)c2cccc(Cl)c2)c2ccccc21,-9,3%,2%,-3,-6%,-4%
COc1ccc(NC(=O)C(=O)N/N=C(\C)CC(=O)Nc2ccccn2)c(OC)c1,17,0%,-1%,1,0%,-24%
COc1ccc(CC(=O)NC2CCCCCC2)c(OC)c1,26,-12%,-2%,8.5*,0%,6%
O=C(OCCOc1ccccc1)c1n[nH]c2ccccc12,55*,-13%,9%,47*,6%,-5%
Fc1cc(Br)ccc1COc1ccc(-c2nnco2)cc1,93*,·,-1%,36*,-5%,-6%
COC(=O)c1ccc(C)c(NC(=O)C(CCSC)NC(=O)c2cc(OC)c(OC)c(OC)c2)c1 (configuration not stated),-7,8%,0%,1,1%,3%
CCN(CC)C(=O)c1ccc(N2C(=O)C3CC=C(Cl)CC3C2=O)cc1 (configuration not stated),-9,7%,-4%,-2,-4%,-5%
